According to PubChem BioAssay (EPA / NIEHS):
Results filed as inconclusive are left out. Calls of active or inactive are those of the source. The calls were made as follows: active = hit-call score of the fitted dose curve at least 0.9, where 1 is the maximum; inconclusive = response in the unintended direction; inactive = score below 0.9.

Read-out: Cytochrome P450 2B6 (Homo sapiens) (UniProt P20813)
Test: CLD_CYP2B6_24hr: CellzDirect (CLD) Gene Expression Assay for xenobiotic metabolism (CYP2B6) at 24 hours (AID 2283686)
Description: CLD_24hr is a cell-based, multiplexed-readout assay that uses hepatocyte, a human liver primary cell, with measurements taken at 24 hours after chemical dosing in a 96-well plate.CLD_CYP2B6_24hr is one of 16 assay component(s) measured or calculated from the CLD_24hr assay. It is designed to make measurements of mRNA induction, a form of inducible reporter, as detected with chemiluminescence signals by Quantitative Nuclease Protection Assay (qNPA) technology.Data from the assay component CLD_CYP2B6_24hr was analyzed at the endpoint, CLD_CYP2B6_24hr, in the positive analysis fitting direction relative to DMSO as the negative control and baseline of activity. Using a type of inducible reporter, gain-of-signal activity can be used to understand changes in the reporter gene as they relate to the gene CYP2B6. Furthermore, this assay endpoint can be referred to as a primary readout. To generalize the intended target to other relatable targets, this assay endpoint is annotated to the cyp intended target family, where subfamily is xenobiotic metabolism.
Human hepatocyte cultures were treated daily for two consecutive days with fresh dosing solutions containing appropriate concentrations of the 320 ToxCast chemicals (chemical identities were blinded to CellzDirect and other ToxCast collaborators), vehicle control (0.2% DMSO), and positive control inducers as summarized in Table 1. Due to the large number of treatment groups and chemicals examined, the ToxCast chemicals were divided into two groups (spanning two independent cultures of hepatocytes from separate donor preparations (Hu778: ToxCast plates 1 and 2; Hu776: ToxCast plates 3 and 4). Each preparation of human hepatocyte cultures was treated with respective vehicle control, medium only control, set of six positive controls/reference chemicals for the five hepatic receptor pathways, and a subset of eight of the ToxCast chemicals (indoxacarb, pyrithiobac-sodium, norflurazon, cyhalofop-butyl, methomyl, thiram, acetochlor, and propiconazole). These replicate data, coupled with internal replicates designed within the blinded ToxCast chemical library, provided additional data to evaluate interindividual differences between hepatocyte preparations and their potential impact on chemical profiles.Cell morphology and integrity were evaluated using phase-contrast microscopy as an indicator of hepatocyte cell health (Tyson & Green, 1987). Cultures for each treatment group (i.e., media, vehicle [0.2% DMSO], positive control inducers [multiple concentrations], and the ToxCast chemicals [multiple concentrations]) were observed and cell morphology was assessed relative to vehicle control cultures at each harvest time point (0, 6, 24, or 48 h). […] Images were evaluated at the conclusion of the study to assess changes in cell integrity and account for the effects of chemical exposure on uncharacteristic changes in concentration-dependent gene expression profiles. The results from these determinations of apparent cytotoxicity were annotated (yes/no) alongside the corresponding qNPA data for reference.At the conclusion of each treatment period, hepatocyte cultures (96-well) were washed with 1 volume of HBSS, lysed by addition of 25 ul ArrayPlate lysis buffer (HTG, Tucson, AZ), and 70 ul/well of Denaturation Oil, denatured by incubation at 95C for 10 min, and frozen at approximately -70C until analysis by nuclease protection assay (qNPA) (Roberts et al., 2007). For qNPA analysis, cell lysates were thawed at 50C for approximately 30 min, qNPA probes were added, and samples were incubated at 95C for 10 min to begin the detection process by denaturing the target RNA, dissociating the duplexes and secondary structure hybridization. At the conclusion of the hybridization period, S1 nuclease reagent was added to each sample to digest all nonprotected nucleotides at 50C for 60-90 min. […]

| SMILES | AC50 | outcome |
| --- | --- | --- |
| N#Cc1c[nH]cc1-c1cccc2c1OC(F)(F)O2 | 3.97 µM (active) | – |
| CCSC(=O)N1CCCCCC1 | 0.302 µM (active) | – |
| O=C(Nc1ccccc1-c1ccc(Cl)cc1)c1cccnc1Cl | 0.427 µM (active) | – |
| COC(=O)c1c(C(F)F)nc(C(F)(F)F)c(C2=NCCS2)c1CC(C)C | 7.48 µM (active) | – |
| CC1(C)C(C=C(Cl)Cl)C1C(=O)OC(C#N)c1cccc(Oc2ccccc2)c1 (stereo not given) | 4.4 µM (active) | – |
| CCOc1cc(C(C)(C)C)ccc1C1COC(c2c(F)cccc2F)=N1 (stereo not given) | 1.9 µM (active) | – |
| CC1(C)CON(Cc2ccccc2Cl)C1=O | 20 µM (active) | – |
| CC(C)NC(=O)N1CC(=O)N(c2cc(Cl)cc(Cl)c2)C1=O | 10.4 µM (active) | – |
| CS(=O)(=O)c1cc(C(F)(F)F)ccc1C(=O)c1cnoc1C1CC1 | 6.01 µM (active) | – |
| CSC(=O)c1c(C(F)F)nc(C(F)(F)F)c(C(=O)SC)c1CC(C)C | 1.22 µM (active) | – |
| CNC(=O)Oc1cccc2ccccc12 | 7.28 µM (active) | – |
| Nc1c(Cl)c(Cl)nc(C(=O)O)c1Cl | – | inactive |
| CC1(C)C(C(=O)OC(C#N)c2cccc(Oc3ccccc3)c2)C1(C)C (stereo not given) | 4.44 µM (active) | – |
| CCN(CC)C(=O)C(C)Oc1cccc2ccccc12 (stereo not given) | – | inactive |
| CC(C)(C)C(=O)C(Oc1ccc(Cl)cc1)n1cncn1 (stereo not given) | 4.5 µM (active) | – |
| O=C(O)c1c(Cl)ccc2cc(Cl)cnc12 | – | inactive |
| Clc1nc(Cl)nc(Nc2ccccc2Cl)n1 | – | inactive |
| CC(C)N1C(=O)c2ccccc2NS1(=O)=O | – | inactive |
| COc1cc(Cl)c(OC)cc1Cl | 0.598 µM (active) | – |
| COc1ccc(-c2ccccc2)cc1NNC(=O)OC(C)C | 4.09 µM (active) | – |

| SMILES | AC50 | outcome |
| --- | --- | --- |
| CC(C)Oc1cccc(NC(=O)c2ccccc2C(F)(F)F)c1 | 4.95 µM (active) | – |
| C=CCOC(=O)C(C)(C)OC(=O)c1cc(-n2c(=O)cc(C(F)(F)F)n(C)c2=O)ccc1Cl | 0.173 µM (active) | – |
| Nc1cnn(-c2ccccc2)c(=O)c1Cl | – | inactive |
| COP(=O)(OC)O/C(C)=C/C(=O)N(C)C | – | inactive |
| CO/N=C(/C1=NOCCO1)c1ccccc1Oc1ncnc(Oc2ccccc2Cl)c1F | – | inactive |
| CCC(C)n1c(=O)[nH]c(C)c(Br)c1=O (stereo not given) | 1.56 µM (active) | – |
| CN=C=S | – | inactive |
| COC(=O)NS(=O)(=O)c1ccc(N)cc1 | – | inactive |
| COC(=O)NC(=S)Nc1ccccc1NC(=S)NC(=O)OC | 7.45 µM (active) | – |
| COCC(C)N(C(=O)CCl)c1c(C)csc1C (stereo not given) | 11.9 µM (active) | – |
| COP(=S)(OC)Oc1ccc([N+](=O)[O-])c(C)c1 | 0.692 µM (active) | – |
| CCCN(CC)CC1COC2(CCC(C(C)(C)C)CC2)O1 (stereo not given) | 9.21 µM (active) | – |
| C=C(C)CN(CC)c1c([N+](=O)[O-])cc(C(F)(F)F)cc1[N+](=O)[O-] | – | inactive |
| CCOC(=O)C(C)OC(=O)c1cc(Oc2ccc(C(F)(F)F)cc2Cl)ccc1[N+](=O)[O-] (stereo not given) | 10.3 µM (active) | – |
| Nc1c(Cl)c(F)nc(OCC(=O)O)c1Cl | – | inactive |
| CCNP(=S)(OC)O/C(C)=C/C(=O)OC(C)C (stereo not given) | 0.981 µM (active) | – |
| Cc1cc(C)nc(Nc2ccccc2)n1 | 1.9 µM (active) | – |
| CC(C)=CC1C(C(=O)OCc2coc(Cc3ccccc3)c2)C1(C)C (stereo not given) | 5.63 µM (active) | – |
| CC(C)Nc1nc(Cl)nc(NC(C)C)n1 | 3.26 µM (active) | – |
| CC1(C)CCC(=Cc2ccc(Cl)cc2)C1(O)Cn1cncn1 (stereo not given) | 3.58 µM (active) | – |
